Results taken from PubChem BioAssay (Tox21).
Records with an inconclusive call do not appear. Active and inactive are the calls of the source. Unless noted, the call rests on the fitted dose curve; in most records, active means well fitted curve in the direction sought with a large enough effect in the repeat runs; inconclusive means weak or mixed curves; inactive means no such curve, though single readings can be large; an effect the other way counts as inactive or inconclusive.

Key:
[1] = qHTS assay to identify small molecule antagonists of the peroxisome proliferator-activated receptor delta (PPARd) signaling pathway - cell viability counter screen (AID 743213); further: on the % scale 0 is the no-effect control and ±100 the full control effect; nearly all actives have a fitted effect of over 50% in size
Summary of the method: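 Agonist-stimulated (L165041, 300 nM final) HEK293H PPARd UAS-bla cells are exposed to compounds for 17 h at 37 C, and ATP-based luminescence (CellTiter-Glo) from the same wells reports cytotoxicity.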

[2] = molecular target: Peroxisome proliferator-activated receptor delta (Homo sapiens) (UniProt Q03181); experiment: qHTS assay to identify small molecule antagonists of the peroxisome proliferator-activated receptor delta (PPARd) signaling pathway (AID 743215; active means well fitted inhibition curve with a large enough effect in the signal ratio in the repeat runs, not every such curve was filed as active; the % refers to the signal ratio; further: series mostly up to about 62 µM; on the % scale 0 is the no-effect control and ±100 the full control effect)
Chain of Peroxisome proliferator-activated receptor delta (Homo sapiens) (Q03181 whole entry, looked up): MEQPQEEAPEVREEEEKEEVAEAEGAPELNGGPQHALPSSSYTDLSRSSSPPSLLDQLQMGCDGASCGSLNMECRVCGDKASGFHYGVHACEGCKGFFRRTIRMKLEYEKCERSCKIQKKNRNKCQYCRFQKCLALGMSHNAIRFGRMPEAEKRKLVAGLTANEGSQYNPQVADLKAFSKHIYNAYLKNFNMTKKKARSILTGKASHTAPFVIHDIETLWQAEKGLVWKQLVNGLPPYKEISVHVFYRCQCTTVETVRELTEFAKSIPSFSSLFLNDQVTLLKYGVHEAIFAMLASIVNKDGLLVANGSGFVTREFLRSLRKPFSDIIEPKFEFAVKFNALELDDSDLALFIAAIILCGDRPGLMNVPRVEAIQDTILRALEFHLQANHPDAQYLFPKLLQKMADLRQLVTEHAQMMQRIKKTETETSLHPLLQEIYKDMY
Summary of the method: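 PPARd UAS-bla HEK293H cells were pre-incubated 5 h at 37 C, then given test compounds in DMSO plus agonist L165041 (300 nM final). After 17 h at 37 C, beta-lactamase FRET substrate was added; fluorescence read after 2 h at room temperature.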

[3] = molecular target: Bile acid receptor (Homo sapiens) (UniProt Q96RI1); experiment: qHTS assay to identify small molecule antagonists of the farnesoid-X-receptor (FXR) signaling pathway (AID 743217; active means well fitted inhibition curve with a large enough effect in the signal ratio in the repeat runs, not every such curve was filed as active; the % refers to the signal ratio; further: on the % scale 0 is the no-effect control and ±100 the full control effect)
Chain of Bile acid receptor (Homo sapiens) (Q96RI1 whole entry, looked up): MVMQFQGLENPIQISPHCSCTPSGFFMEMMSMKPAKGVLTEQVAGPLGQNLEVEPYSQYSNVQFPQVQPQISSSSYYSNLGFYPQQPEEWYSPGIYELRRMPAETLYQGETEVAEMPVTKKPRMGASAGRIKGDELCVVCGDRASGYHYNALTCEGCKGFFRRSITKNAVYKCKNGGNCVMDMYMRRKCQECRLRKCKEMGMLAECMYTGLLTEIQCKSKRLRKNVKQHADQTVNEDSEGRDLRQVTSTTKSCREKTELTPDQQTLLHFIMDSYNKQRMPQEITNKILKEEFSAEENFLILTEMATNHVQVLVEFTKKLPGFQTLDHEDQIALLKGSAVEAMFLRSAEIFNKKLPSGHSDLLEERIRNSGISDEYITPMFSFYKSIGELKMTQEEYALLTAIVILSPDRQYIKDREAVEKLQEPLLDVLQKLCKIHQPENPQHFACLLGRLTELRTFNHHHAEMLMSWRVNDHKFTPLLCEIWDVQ
Summary of the method: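 FXR-UAS-bla HEK 293T cells pre-incubated 5 h at 37 °C, then exposed to compounds with chenodeoxycholic acid (50 uM final) for 16 h at 37 °C. Beta-lactamase reporter read by LiveBLAzer B/G FRET substrate fluorescence after 2 h at room temperature.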

[4] = qHTS assay to identify small molecule agonists of the farnesoid-X-receptor (FXR) signaling pathway - cell viability counter screen (AID 743218); further: on the % scale 0 is the no-effect control and ±100 the full control effect; nearly all actives have a fitted effect of over 45% in size
Summary of the method: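 FXR-UAS-bla HEK 293T cells, plated 5 h at 37 C, were exposed to compounds for 16 h at 37 C. CellTiter-Glo was then added to the same wells as the bla readout; luminescence read after 30 min at room temperature.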

[5] = qHTS assay to identify small molecule antagonists of the farnesoid-X-receptor (FXR) signaling pathway - cell viability counter screen (AID 743221; active means well fitted cell-killing curve with a large enough effect in the repeat runs, not every such curve was filed as active; further: on the % scale 0 is the no-effect control and ±100 the full control effect; nearly all actives have a fitted effect of over 50% in size)
Summary of the method: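 HEK 293T FXR-bla cells, 5 h pre-incubation; compound + CDCA 50 uM final, 16 h, 37 C; beta-lactamase FRET read first, then CellTiter-Glo luminescence, 30 min RT.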

[6] = qHTS assay to identify small molecule agonists of the vitamin D receptor (VDR) signaling pathway - cell viability counter screen (AID 743224); further: series mostly up to about 63 µM; on the % scale 0 is the no-effect control and ±100 the full control effect; nearly all actives have a fitted effect of over 50% in size
Summary of the method: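 VDR-bla cells were preincubated 4 h at 37C/5% CO2, then exposed to compounds for 16 h. After the 2 h room-temperature bla FRET read, CellTiter-Glo was added to the same wells and luminescence read after 30 min.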

[7] = qHTS assay to identify small molecule antagonists of the vitamin D receptor (VDR) signaling pathway - cell viability counter screen (AID 743225); further: on the % scale 0 is the no-effect control and ±100 the full control effect; nearly all actives have a fitted effect of over 50% in size
Summary of the method: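 Viability counter screen run in the same wells as the beta-lactamase reporter assay: HEK 293T VDR-UAS-bla cells, 16 h compound exposure at 37C with 3 nM (final) 1-alpha,25-dihydroxyvitamin D3. CellTiter-Glo luminescence, 30 min, room temperature.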

[8] = qHTS assay to identify small molecule agonists of the NFkB signaling pathway - cell viability counter screen (AID 1159515; calls by dose curve; further: series mostly up to about 61 µM; on the % scale 0 is the no-effect control and ±100 the full control effect; nearly all actives have a fitted effect of over 55% in size)
Summary of the method: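 NFkB-bla ME-180 cells, 2,000/well, were plated overnight at 37 C, 5% CO2, then exposed to compounds in DMSO for 5 hr. After the bla FRET read, CellTiter-Glo was added to the same wells; luminescence was read after 30 min at room temperature.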

[9] = qHTS assay to identify small molecule agonists of the endoplasmic reticulum stress response signaling pathway (AID 1159516; active means well fitted activation curve with a large enough effect in the signal ratio in the repeat runs, not every such curve was filed as active; the % refers to the signal ratio; further: on the % scale 0 is the no-effect control and ±100 the full control effect)
Summary of the method: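 CellSensor ESRE-bla HeLa cells, carrying a beta-lactamase reporter driven by the ER stress response element, were plated overnight and exposed to compounds for 5 hr at 37 C. Reporter activity was read as FRET substrate fluorescence after 2 hr at room temperature.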

[10] = qHTS assay to identify small molecule antagonists of the retinoid-related orphan receptor gamma (ROR-gamma) signaling pathway - cell viability counter screen (AID 1159520)
Summary of the method: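 Cytotoxicity was read from cellular ATP (CellTiter-Glo luminescence) after 16 hr at 37 C with 1 uM doxycycline induction. The inducer was added 2 hr after compound transfer to Tet-on ROR gamma CHO cells.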

[11] = molecular target: Nuclear receptor ROR-gamma (Homo sapiens) (UniProt P51449); experiment: qHTS assay to identify small molecule antagonists of the retinoid-related orphan receptor gamma (ROR-gamma) signaling pathway (AID 1159521)
Summary of the method: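 Luminescence readout (ONE-Glo, 30 min RT) after 16 h doxycycline induction; loss of signal scored as antagonism. CHO cells with TET-inducible RORγ and RORE-LUC reporter; compounds added 2 h before 1 uM final doxycycline.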

[12] = qHTS assay to identify small molecule agonists of the AP-1 signaling pathway - cell viability counter screen (AID 1159525; calls by dose curve; further: nearly all actives have a fitted effect of over 55% in size)
Summary of the method: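 Luminescent ATP readout (Cell Titer Glo, 30 min RT), normalised to DMSO and tetra n-octyl ammonium bromide controls. Cells were ME-180 AP-1-bla in 0.5% dialyzed FBS Opti-MEM, with a 5 h, 37 °C compound exposure.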

[13] = qHTS assay to identify small molecule agonists of the AP-1 signaling pathway (AID 1159526; calls by dose curve; further: on the % scale 0 is the no-effect control and ±100 the full control effect)
[14] = molecular target: Retinoic acid receptor RXR-alpha (Homo sapiens) (UniProt P19793); experiment: qHTS assay to identify small molecule agonists of the RXR signaling pathway (AID 1159527; calls by dose curve; further: on the % scale 0 is the no-effect control and ±100 the full control effect; nearly all actives have a fitted effect of over 35% in size)
Chain of Retinoic acid receptor RXR-alpha (Homo sapiens) (P19793 whole entry, looked up): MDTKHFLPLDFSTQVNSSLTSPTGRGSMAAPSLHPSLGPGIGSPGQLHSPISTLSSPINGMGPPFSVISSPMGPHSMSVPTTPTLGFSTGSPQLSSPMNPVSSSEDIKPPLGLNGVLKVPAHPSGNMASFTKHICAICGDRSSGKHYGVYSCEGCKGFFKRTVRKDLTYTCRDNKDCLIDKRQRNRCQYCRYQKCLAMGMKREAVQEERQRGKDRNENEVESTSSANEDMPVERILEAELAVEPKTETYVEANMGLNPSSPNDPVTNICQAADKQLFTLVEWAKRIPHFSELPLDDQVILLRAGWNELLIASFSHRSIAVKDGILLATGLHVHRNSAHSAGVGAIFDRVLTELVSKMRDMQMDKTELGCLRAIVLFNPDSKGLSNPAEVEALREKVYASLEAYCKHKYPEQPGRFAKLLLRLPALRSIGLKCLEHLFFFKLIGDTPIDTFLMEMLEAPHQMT
Summary of the method: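 Agonist mode; 9-cis retinoic acid positive control. HEK 293T UAS-bla reporter cells, 2% charcoal-stripped FBS, 16 hr compound exposure at 37 C/5% CO2. LiveBLAzer B/G FRET substrate 2 hr RT; ex 405, em 460/530 nm.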

[15] = qHTS assay to identify small molecule agonists of the RXR signaling pathway - cell viability counter screen (AID 1159529)
Summary of the method: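 Luminescence from CellTiter-Glo (30 min, RT) measured viability in the same wells as the beta-lactamase reporter readout. Cells: GeneBLAzer RXR-alpha HEK 293T, 2% charcoal-stripped FBS. Compound exposure 16 hr, 37 C.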

[16] = molecular target: Peroxisome proliferator-activated receptor delta (Homo sapiens) (UniProt Q03181); experiment: qHTS assay to identify small molecule agonists of the peroxisome proliferator-activated receptor delta (PPARd) signaling pathway (AID 743212; calls by dose curve; further: on the % scale 0 is the no-effect control and ±100 the full control effect)
Summary of the method: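 HEK293H PPARd-bla cells; 5 h preincubation 37 C/5% CO2; compound (DMSO) 37 C; LiveBLAzer B/G FRET substrate 2 h RT; fluorescence intensity.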

[17] = molecular target: Vitamin D3 receptor (Homo sapiens) (UniProt P11473); experiment: qHTS assay to identify small molecule agonists of the vitamin D receptor (VDR) signaling pathway (AID 743222; calls by dose curve; further: on the % scale 0 is the no-effect control and ±100 the full control effect)
Chain of Vitamin D3 receptor (Homo sapiens) (P11473 whole entry, looked up): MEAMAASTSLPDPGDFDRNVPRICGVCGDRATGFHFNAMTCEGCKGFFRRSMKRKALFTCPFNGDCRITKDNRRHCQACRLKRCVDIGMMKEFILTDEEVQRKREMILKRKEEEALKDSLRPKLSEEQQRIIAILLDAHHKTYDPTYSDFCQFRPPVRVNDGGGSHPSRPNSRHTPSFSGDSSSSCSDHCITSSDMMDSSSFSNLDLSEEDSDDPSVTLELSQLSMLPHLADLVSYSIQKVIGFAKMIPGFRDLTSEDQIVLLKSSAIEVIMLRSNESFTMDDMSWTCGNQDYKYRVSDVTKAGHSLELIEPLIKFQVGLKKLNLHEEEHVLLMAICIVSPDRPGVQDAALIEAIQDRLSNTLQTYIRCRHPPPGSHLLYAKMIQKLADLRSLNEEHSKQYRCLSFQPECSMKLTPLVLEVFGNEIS
Summary of the method: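 VDR-bla cells were plated 4 h at 37C/5% CO2, then exposed to compounds in DMSO for 16 h. After LiveBLAzer B/G FRET substrate addition and 2 h at room temperature, beta-lactamase reporter fluorescence was read.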

[18] = molecular target: Vitamin D3 receptor (Homo sapiens) (UniProt P11473); experiment: qHTS assay to identify small molecule antagonists of the vitamin D receptor (VDR) signaling pathway (AID 743223; active means well fitted inhibition curve with a large enough effect in the signal ratio in the repeat runs, not every such curve was filed as active; the % refers to the signal ratio; further: on the % scale 0 is the no-effect control and ±100 the full control effect)
Summary of the method: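 Beta-lactamase reporter read-out: FRET substrate fluorescence after 2 h at room temperature, following 16 h exposure of VDR-bla cells to test compound plus 3 nM (final) 1alpha,25-dihydroxyvitamin D3 agonist at 37C.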

[19] = molecular target: Bile acid receptor (Homo sapiens) (UniProt Q96RI1); experiment: qHTS assay to identify small molecule agonists of the farnesoid-X-receptor (FXR) signaling pathway (AID 743220; active means well fitted activation curve with a large enough effect in the signal ratio in the repeat runs, not every such curve was filed as active; the % refers to the signal ratio; further: on the % scale 0 is the no-effect control and ±100 the full control effect)
Summary of the method: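 Beta-lactamase reporter under UAS control in GeneBLAzer FXR HEK 293T cells (5000/well) measured with LiveBLAzer FRET substrate after 2 h at room temperature. Compound exposure lasted 16 h at 37C.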

[20] = qHTS assay to identify small molecule agonists of the endoplasmic reticulum stress response signaling pathway - cell viability counter screen (AID 1159517; calls by dose curve)
Summary of the method: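 HeLa cells carrying an ESRE-driven beta-lactamase reporter receive compound for 5 hr at 37 C. Cell viability is then gauged with CellTiter-Glo by luminescence, 30 min at room temperature.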

CCCCCCCCCCCCCCCCN(C)C
inactive: viability change, negative = cytotoxic [1] 1.6% [at 6.26 µM] | ratio activity, negative = inhibition [2] -0.339% [at 6.26 µM] | activity change, negative = inhibition [3] -5.41% [at 5.95 µM] | viability change, negative = cytotoxic [4] 0.68% [at 5.95 µM] | activity change, negative = cytotoxicity [5] -0.818% [at 5.95 µM] | activity change, negative = cytotoxicity [6] 12.1% [at 5.95 µM] | viability change, negative = cytotoxic [7] -0.156% [at 6.95 µM] | activity, negative = cytotoxic [8] -0.303% [at 6.95 µM] | activation [9] 0.0292% [at 6.95 µM] | activity, negative = cytotoxicity [10] 7.06% [at 8.39 µM] | activity change, negative = inhibition [11] 0.397% [at 8.39 µM] | viability change, negative = cytotoxic [12] 0.637% [at 6.97 µM] | activation [13] -6.44% [at 6.97 µM] | activation [14] 8.03% [at 6.98 µM] | activity change, negative = cytotoxicity [15] 1.35% [at 6.97 µM]

CN(C)CCCN(C)C
inactive: activation [16] -1.31% [at 5.95 µM] | viability change, negative = cytotoxic [1] 1.43% [at 6.26 µM] | ratio activity, negative = inhibition [2] 5.28% [at 6.26 µM] | viability change, negative = cytotoxic [4] 2.3% [at 5.95 µM] | activation [17] -2.68% [at 6.01 µM] | activity change, negative = inhibition [18] -1.32% [at 6.95 µM] | activity change, negative = cytotoxicity [6] 0.624% [at 5.95 µM] | activity, negative = cytotoxic [8] 0.193% [at 6.95 µM] | activation [9] 3.45% [at 6.95 µM] | activity, negative = cytotoxicity [10] 11.1% [at 8.39 µM] | activity change, negative = inhibition [11] -7.64% [at 8.39 µM] | viability change, negative = cytotoxic [12] -0.503% [at 6.97 µM] | activation [13] -5.98% [at 6.97 µM] | activation [14] 4.65% [at 6.98 µM] | activity change, negative = cytotoxicity [15] -1.24% [at 6.97 µM]

CNC(C)=O
inactive: outcome [16] | outcome [1] | outcome [2] | outcome [4] | outcome [5] | outcome [17] | outcome [18] | outcome [6] | outcome [7] | outcome [8] | Potency [9] | outcome [10] | outcome [11] | outcome [12] | Potency [13] | Potency [14]

C/C(Cl)=C/CCl
inactive: outcome [16] | outcome [2] | outcome [3] | outcome [4] | outcome [19] | outcome [5] | outcome [7] | outcome [8] | Potency [9] | outcome [10] | outcome [11] | outcome [12] | Potency [13] | Potency [14] | Potency [15]

CC(C)(C)OC(=O)c1ccccc1C(=O)O
inactive: outcome [16] | outcome [1] | outcome [2] | outcome [3] | outcome [4] | outcome [19] | outcome [5] | outcome [17] | outcome [18] | outcome [6] | outcome [7] | outcome [8] | Potency [9] | outcome [11] | outcome [12] | Potency [13] | Potency [14] | Potency [15]

C=CCn1cc[n+](C)c1
inactive: outcome [1] | outcome [4] | outcome [17] | outcome [18] | outcome [6] | outcome [7] | outcome [8] | Potency [9] | outcome [11] | outcome [12] | Potency [13] | Potency [14] | Potency [15]

CCCCC(CC)COC(=O)CC#N (configuration not stated)
inactive: outcome [1] | outcome [3] | outcome [4] | outcome [19] | outcome [5] | outcome [17] | outcome [18] | outcome [6] | outcome [7] | outcome [8] | Potency [9] | outcome [11] | outcome [12] | Potency [13] | Potency [14] | Potency [15]

BrCCOc1ccccc1
inactive: outcome [16] | outcome [1] | outcome [2] | outcome [3] | outcome [4] | outcome [19] | outcome [5] | outcome [17] | outcome [18] | outcome [6] | outcome [7] | outcome [8] | outcome [20] | outcome [10] | outcome [11] | outcome [12] | Potency [13] | Potency [14] | Potency [15]
